# Source: PubChem BioAssay
# hgDAF12 agonist = H. glycines DAF-12 receptor agonists, primary screen, cell-based, luminescence, HEK293, GAL4 fusion, UAS-luciferase; Nuclear hormone receptor DAF-12 (Heterodera glycines), GAL4 fusion; HEK293 GAL4-hgDAF12 UAS-luciferase reporter, agonist luminescence; normalized to butyrate control; activation, % at 6.8 µM; 370,000 compounds, 1.8% hits; AID 687014, 2013;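 active = activation above a cutoff set at the mean of all screened compounds plus 3 SD, cut at about 10% in these data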;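 also: 0% = DMSO wells and 100% = sodium butyrate wells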
# ssDAF12 agonist = S. stercoralis DAF-12 nuclear receptor activators, primary screen, cell-based, luminescence, HEK293, GRIP1 co-expression, lit1-tk-luc; Nuclear hormone receptor DAF-12 (Strongyloides stercoralis); HEK293 ssDAF-12/GRIP1 lit1-tk-luc reporter; % of 3 µM dafachronic acid response; activation, % at 6.8 µM; 370,000 compounds, 1% hits; AID 652126, 2013;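 active = activation above the mean over all tested compounds plus 3 SD, cut at about 0.9% in these data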;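 also: 0% = DMSO-only wells and 100% = 3 µM delta7-dafachronic acid wells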
# SMARCA2 activ = SMARCA2 (BRM) function activators, primary screen, cell-based, luminescence, high throughput; MG213 cells, MMTV-luciferase reporter, dexamethasone, overnight; activation, % at 9.1 µM; 370,000 compounds, 1% hits; in the data active = activation above about 7.8%;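 also: 0% = vehicle wells and 100% = reference activator wells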
# DAX1 inh-1 = DAX1 (NR0B1) inhibitors, primary screen, cell-based, HEK293, Gal4-DAX1, luciferase luminescence; Nuclear receptor subfamily 0 group B member 1 (Homo sapiens), P51843; inhibition, % at 6.75 µM; HEK293 Gal4-DAX1 luciferase reporter; AID 504766, 2011; 340,000 compounds, 0.99% hits;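 active = inhibition above the mean over all tested compounds plus 3 SD, cut at about 4.2% in these data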;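 also: 0% = DAX1-transfected cells with DMSO and 100% = empty-vector control cells with DMSO; inhibition shows as a rise in luminescence from relieved DAX1 repression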
# Target sequence (P51843 207-470 limits assumed): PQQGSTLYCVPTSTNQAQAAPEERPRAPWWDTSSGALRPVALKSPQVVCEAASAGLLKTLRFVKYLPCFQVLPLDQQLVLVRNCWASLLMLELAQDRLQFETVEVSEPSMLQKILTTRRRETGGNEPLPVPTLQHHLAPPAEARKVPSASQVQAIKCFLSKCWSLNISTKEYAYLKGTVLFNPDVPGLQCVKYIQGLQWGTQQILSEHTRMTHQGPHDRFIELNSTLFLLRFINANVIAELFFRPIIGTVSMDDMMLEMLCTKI
# hcDAF12 agonist = H. contortus DAF-12 nuclear receptor activators, primary screen, cell-based, luminescence, HEK293, lit1-tk-luc reporter; activation, % at 6.8 µM; HEK293 hcDAF-12 lit1-tk-luc reporter; 0% DMSO, 100% Δ7-dafachronic acid; 370,000 compounds, 1.4% hits;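 active = activation above the mean of all tested compounds plus 3 SD, cut at about 5.5% in these data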;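 also: 100% = response to 3 µM Δ7-dafachronic acid high control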
# DAX1 inh-2 = DAX1 (NR0B1) inhibitors on StAR promoter, primary screen, cell-based, luminescence, SF-1 (NR5A1), full-length DAX-1 | inhibition, % at 6.8 µM | 370,000 compounds, 1.1% hits | AID 652010, 2013 | HEK293T StAR-luciferase reporter, SF-1/DAX-1 repression relief;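 active = inhibition above the mean over all tested compounds plus 3 SD, cut at about 3.6% in these data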;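 also: 0% = DAX-1 cells with DMSO and 100% = cells lacking DAX-1 with DMSO; higher inhibition means more luminescence from relief of DAX-1 repression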
# Active calls of the source: *; / = no result shown. Most compounds without a hit are left out; they make up all but 4.8% or so of the library.
SMILES,hgDAF12 agonist,ssDAF12 agonist,SMARCA2 activ,DAX1 inh-1,hcDAF12 agonist,DAX1 inh-2
CCOC(=O)NC(=O)CSc1nc(-c2ccc(C)c(C)c2)cn1-c1ccccc1,10,0,6,1,5.7*,2
CCOC(=O)N1CCN(C(=O)c2cc3c(=O)n(C)c4ccccc4c3n2C)CC1,2,-2,0,2,2,0
O=C(CN1CCC(c2nc3ccccc3[nH]2)CC1)NCc1ccc2c(c1)OCO2,1,-2,-2,1,-2,-1
Cc1ccccc1C(=O)N=c1ccn(-c2nc3ccccc3nc2NS(=O)(=O)c2ccccc2)cc1,1,-1,2,0,4,0
Cc1ccc(C(=O)NC(=S)Nc2cccnc2Cl)cc1,12*,0,3,1,4,2
Cc1cccc(NC(=S)N(CCN2CCOCC2)Cc2cc3cc4c(cc3[nH]c2=O)OCO4)c1,-5,0,-5,-1,-1,1
c1ccc(CSCc2nc3ccccc3[nH]2)cc1,7,-1,3,2,6.4*,1
CN(C)/N=C/c1ccc(OS(=O)(=O)c2ccccc2)cc1,11*,-1,1,2,2,2
CC1Cc2cc(C(=O)O)ccc2O1 (centres undefined),1,-1,-1,2,0,0
Cc1nc2ccccn2c1/C(O)=C1\C(=O)C(=O)N(CCN(C)C)C1c1ccco1 (centres undefined),2,-1,-1,5.2*,2,0
O=C(COc1ccc2c3c(c(=O)oc2c1)CCCC3)NCCCN1CCCC1=O,3,-1,-1,1,0,-4
COc1ccc(C(C(=O)NC(C)(C)C)n2c(=O)c(-c3ccco3)nc3ccccc32)cc1 (centres undefined),2,1.5*,-6,/,1,-1
COc1ccc2nc(/C(C#N)=C\c3ccc(Oc4ccc([N+](=O)[O-])cn4)cc3)[nH]c2c1,2,-2,12*,-3,2,0
C/C(=N/NC(=O)c1ccncc1)c1ccc(NC(=O)c2ccccc2)cc1,1,-1,-2,-1,-1,0
COc1cc(NS(=O)(=O)c2cc3[nH]c(=O)c(=O)[nH]c3cc2C)cc(OC)c1OC,-2,-1,-2,4.8*,5,1
COc1cc(Br)c(/C=C/c2ccc3cccc(O)c3n2)cc1OC,-1,-1,-1,0,-1,0
O=c1cc(C=NNc2ccccc2)[nH]c(=O)[nH]1,-2,0,4,4.9*,0,0
O=C(OCC(=O)c1ccc[nH]1)c1ccc2ccccc2n1,1,0,0,1,2,0
Cc1ccc(C(=O)N/N=C\c2cccn2C)cn1,2,-1,0,1,0,0
CCn1c(=O)c(C(=O)NCc2ccccc2Cl)c(O)c2ccccc21,-3,-1,-1,1,1,0
O=C(NCc1ccccc1)C(c1ccc(-c2ccccc2)cc1)n1c(=O)c(-c2ccco2)nc2ccccc21 (centres undefined),2,1.3*,0,/,2,0
CCOC(=O)C1=C(C)Nc2nc(C)nn2C1c1ccc(OC)c(OC)c1 (centres undefined),2,-1,0,4.6*,1,0
COc1ccc(NC(=O)NNC(=O)CCC(=O)Nc2ccccc2Cl)cc1,0,-2,-3,8.3*,-1,0
CC(/C=C/c1ccccc1)=N\Nc1nc(-c2ccccc2)cs1,0,0,2,0,3,0
O=C(CSc1ccc2nnc(CCNC(=O)c3ccc(F)cc3)n2n1)NCc1ccco1,-1,-1,-3,1,-3,1
SMILES,hgDAF12 agonist,ssDAF12 agonist,SMARCA2 activ,DAX1 inh-1,hcDAF12 agonist,DAX1 inh-2
CN1c2ccccc2C(=O)NC1c1ccc(Cl)cc1 (centres undefined),-1,-1,-5,0,-1,0
NNC(=O)c1ccc(CSc2nc3ccccc3s2)cc1,11*,-1,-5,-1,6.1*,0
CCN1CCN(CCOCCOc2ccccc2)CC1,1,-1,-3,0,1,0
COc1cc(/C=N/N=C/c2cc(OC)c(O)c(OC)c2)cc(OC)c1O,0,-1,0,-1,-1,0
COc1cc(NC(=O)c2ccccc2)c(OC)cc1Cl,4,0,1,0,5.8*,0
COc1cccc(NC(=O)c2cccc(Cl)c2)c1,12*,0,7,1,4,2
CC(NC(=O)Cn1cccc1)c1ccccc1 (centres undefined),-1,-1,2,1,0,4.0*
O=C(O)c1ccc(NC2=C(Cl)C(=O)c3ccccc3C2=O)cc1,2,0.9*,2,3,6.7*,0
c1ccc(-c2cn3nc(-c4ccccc4)sc3n2)cc1,/,/,/,5.6*,/,/
COc1ccccc1N1CCN(C(=O)CCC(=O)O)CC1,1,-1,0,5.5*,-2,1
CC(C)(C)c1ccc(OCCC(=O)Nc2ccc(N3CCOCC3)cc2N2CCOCC2)cc1,1,0,-3,-2,0,4.0*
CCOC(=O)C1CCN(CC(O)COCc2cccs2)CC1 (centres undefined),-2,-2,1,-1,-2,0
CCC(=O)NC(=S)Nc1ccccc1F,2,-1,2,0,-1,-1
Cc1ccc(-c2csc(NC(=O)c3cccc(S(=O)(=O)N4CCN(C)CC4)c3)n2)cc1,3,-1,-2,0,1,0
COc1cccc2sc(Nc3nc(-c4cc5ccccc5oc4=O)cs3)nc12,-2,-2,-3,-1,-2,-2
CC(=O)NC(C)C12CC3CC(CC(CC(=O)O)(C3)C1)C2 (centres undefined),1,-1,4,4.4*,-1,0
CCC(C)OC(=O)c1[nH]c2c(c1C)C(=O)CC(c1ccc(N(C)C)cc1)C2 (centres undefined),11*,-1,3,0,-3,0
COc1ccc(N2CCN(C(=O)c3cc4c(-c5ccc(Cl)cc5)nn(C)c4s3)CC2)cc1,-3,0,-1,2,6.0*,0
